PubChem BioAssay (EPA / NIEHS)
Active and inactive are the calls of the source. How the source made its calls: active means hit-call score of the fitted dose curve at least 0.9, where 1 is the maximum; inactive means score below 0.9.

What was measured:
[1] = read-out: Vascular cell adhesion molecule 1 (VCAM1), VCAM1 (gene 7412); experiment: BSK_CASM3C_VCAM1: BioMAP Diversity Plus: CASM3C Assay for Vascular cell adhesion molecule 1 (VCAM1) Biomarker Activity (AID 2283055); details: primary human coronary artery smooth muscle cells; actives raise or lower the signal;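 further: VCAM-1 protein level quantified by ELISA on the cells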
[2] = read-out: Collagen III, COL3A1 (gene 1281); experiment: BSK_hDFCGF_CollagenIII: BioMAP Diversity Plus: hDFCGF Assay for Collagen III Biomarker Activity (AID 2283056); details: primary human foreskin fibroblasts; actives raise or lower the signal
Outline: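 ELISA read-out of collagen III from human skin fibroblast cultures sampled 24 h post-dosing. Values were derived by bidirectional fitting relative to the DMSO vehicle control.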

[3] = read-out: Epidermal growth factor receptor (EGFR), EGFR (gene 1956); experiment: BSK_hDFCGF_EGFR: BioMAP Diversity Plus: hDFCGF Assay for Epidermal growth factor receptor (EGFR) Biomarker Activity (AID 2283057); details: primary human foreskin fibroblasts; actives raise or lower the signal
Outline: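 Primary human foreskin fibroblasts were exposed to compound for 24 h, after which cell-surface EGFR was quantified by ELISA. Activity was fitted bidirectionally against the DMSO negative control as baseline.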

[4] = read-out: Interleukin-8 (IL8), CXCL8 (gene 3576); experiment: BSK_hDFCGF_IL8: BioMAP Diversity Plus: hDFCGF Assay for Interleukin-8 (IL8) Biomarker Activity (AID 2283058); details: primary human foreskin fibroblasts; actives raise or lower the signal
Outline: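 Cells used are human skin primary fibroblasts. Chemical is added, cultures run 24 h, then IL-8 is quantified by ELISA, and gain or loss versus DMSO control is fitted in both directions.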

[5] = BSK_hDFCGF_Proliferation: Cell Proliferation Assessment in the BioMAP Diversity Plus: hDFCGF Assay (AID 2283059); details: primary human foreskin fibroblasts;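 further: curves fitted for both rise and fall of signal versus DMSO baseline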
Outline: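 Steps: dose primary human dermal fibroblasts (foreskin); […] fix in 10% TCA; stain with 0.1% SRB; read 560 nm; fit gain or loss of signal against DMSO.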

[6] = read-out: Macrophage colony-stimulating factor (MCSF), CSF1 (gene 1435); experiment: BSK_hDFCGF_MCSF: BioMAP Diversity Plus: hDFCGF Assay for Macrophage colony-stimulating factor (MCSF) Biomarker Activity (AID 2283060); details: primary human foreskin fibroblasts; actives raise or lower the signal
Outline: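 Primary human foreskin fibroblasts dosed with chemical; 24 h later, M-CSF quantified by ELISA; curves fitted in both directions vs DMSO negative control.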

[7] = BSK_hDFCGF_SRB: Viability Assessment in the BioMAP Diversity Plus: hDFCGF Assay (AID 2283061); details: primary human foreskin fibroblasts;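 further: cells exposed to compound for 24 h before the read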
Outline: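 Readout is SRB absorbance at 560 nm, reflecting total protein in parallel cultures of human foreskin fibroblasts harvested 24 h after chemical dosing. Activity was fitted bidirectionally relative to DMSO.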

[8] = read-out: TIMP metallopeptidase inhibitor 1 (TIMP1), TIMP1 (gene 7076); experiment: BSK_hDFCGF_TIMP1: BioMAP Diversity Plus: hDFCGF Assay for TIMP metallopeptidase inhibitor 1 (TIMP1) Biomarker Activity (AID 2283062); details: primary human foreskin fibroblasts; actives raise or lower the signal
Outline: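 Human skin fibroblasts (primary), hDFCGF system; compound exposure 24 h; TIMP-1 by ELISA; bidirectional fit vs DMSO negative control; overt cytotoxicity by SRB in parallel wells.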

[9] = read-out: Monokine induced gamma interferon (MIG), CXCL9 (gene 4283); experiment: BSK_hDFCGF_MIG: BioMAP Diversity Plus: hDFCGF Assay for Monokine induced gamma interferon (MIG) Biomarker Activity (AID 2283063); details: primary human foreskin fibroblasts; actives raise or lower the signal
Outline: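 Chemicals were added to primary human foreskin fibroblast cultures, which were sampled 24 h later. MIG levels were then quantified by ELISA and responses fitted in both directions relative to DMSO.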

[10] = read-out: Matrix Metallopeptidase 1 (MMP1), MMP1 (gene 4312); experiment: BSK_hDFCGF_MMP1: BioMAP Diversity Plus: hDFCGF Assay for Matrix Metallopeptidase 1 (MMP1) Biomarker Activity (AID 2283064); details: primary human foreskin fibroblasts; actives raise or lower the signal
Outline: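 Primary human foreskin fibroblasts in the hDFCGF system were dosed with test chemical, and MMP1 was measured by ELISA 24 h later. Values come from bidirectional curve fitting against the DMSO baseline.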

[11] = read-out: Vascular cell adhesion molecule 1 (VCAM1), VCAM1 (gene 7412); experiment: BSK_hDFCGF_VCAM1: BioMAP Diversity Plus: hDFCGF Assay for Vascular cell adhesion molecule 1 (VCAM1) Biomarker Activity (AID 2283065); details: primary human foreskin fibroblasts; actives raise or lower the signal;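 on AC50: VCAM-1 protein level quantified by ELISA after 24 h chemical exposure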
Outline: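 Human foreskin fibroblast primary cells, chemical exposure 24 h; VCAM-1 by ELISA; bidirectional fit, DMSO = negative control/baseline.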

[12] = read-out: Plasminogen activator inhibitor-1 (PAI1), SERPINE1 (gene 5054); experiment: BSK_hDFCGF_PAI1: BioMAP Diversity Plus: hDFCGF Assay for Plasminogen activator inhibitor-1 (PAI1) Biomarker Activity (AID 2283066); details: primary human foreskin fibroblasts; actives raise or lower the signal
Outline: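 Human foreskin fibroblasts in the hDFCGF system were dosed with compound for 24 h; PAI-1 was quantified by ELISA. Bidirectional curve fitting used DMSO as negative control and baseline.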

[13] = read-out: Intercellular Adhesion Molecule 1 (ICAM1), ICAM1 (gene 3383); experiment: BSK_KF3CT_ICAM1: BioMAP Diversity Plus: KF3CT Assay for Intercellular Adhesion Molecule 1 (ICAM1) Biomarker Activity (AID 2283067); details: primary human keratinocytes with fibroblasts; actives raise or lower the signal
Outline: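 ICAM-1 levels are measured by ELISA 24 h after dosing a primary human co-culture of keratinocytes and foreskin fibroblasts. Activity in either direction is fitted relative to DMSO vehicle.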

[14] = read-out: Interferon-gamma inducible Protein 10 (IP10), CXCL10 (gene 3627); experiment: BSK_KF3CT_IP10: BioMAP Diversity Plus: KF3CT Assay for Interferon-gamma inducible Protein 10 (IP10) Biomarker Activity (AID 2283068); details: primary human keratinocytes with fibroblasts; actives raise or lower the signal
Outline: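 KF3CT co-culture (keratinocytes + foreskin fibroblasts), 24 h compound, IP-10 by ELISA; bidirectional fit vs DMSO baseline.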

[15] = BSK_KF3CT_SRB: Viability Assessment in the BioMAP Diversity Plus: KF3CT Assay (AID 2283069); details: primary human keratinocytes with fibroblasts;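 further: total protein by sulforhodamine B staining as a cytotoxicity measure; read 24 h after compound addition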
Outline: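 Human primary keratinocyte plus foreskin fibroblast co-culture exposed to chemicals for 24 h. Total protein measured by 0.1% sulforhodamine B staining after 10% TCA fixation, read at 560 nm; bidirectional fitting versus DMSO baseline.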

[16] = read-out: Interleukin-1 alpha (IL1a), IL1A (gene 3552); experiment: BSK_KF3CT_IL1a: BioMAP Diversity Plus: KF3CT Assay for Interleukin-1 alpha (IL1a) Biomarker Activity (AID 2283070); details: primary human keratinocytes with fibroblasts; actives raise or lower the signal
Outline: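 Human keratinocyte plus foreskin fibroblast primary co-culture, sampled 24 h after chemical dosing. IL-1a measured by ELISA; responses fitted bidirectionally against DMSO baseline (negative control), so gain or loss of signal both count.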

[17] = read-out: TIMP metallopeptidase inhibitor 2 (TIMP2), TIMP2 (gene 7077); experiment: BSK_KF3CT_TIMP2: BioMAP Diversity Plus: KF3CT Assay for TIMP metallopeptidase inhibitor 2 (TIMP2) Biomarker Activity (AID 2283071); details: primary human keratinocytes with fibroblasts; actives raise or lower the signal
Outline: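 Human primary keratinocyte/foreskin fibroblast co-culture dosed with chemical and sampled at 24 h. TIMP-2 levels quantified by ELISA; bidirectional fitting against DMSO negative control as baseline.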

[18] = read-out: Transforming growth factor beta 1 (TGFb1), TGFB1 (gene 7040); experiment: BSK_KF3CT_TGFb1: BioMAP Diversity Plus: KF3CT Assay for Transforming growth factor beta 1 (TGFb1) Biomarker Activity (AID 2283072); details: primary human keratinocytes with fibroblasts; actives raise or lower the signal
Outline: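 Human keratinocyte plus foreskin fibroblast primary co-culture, dosed with chemical for 24 h. TGF-b1 quantified by ELISA. Activity fitted bidirectionally against DMSO negative control as baseline.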

[19] = read-out: C-C motif chemokine 2 (Homo sapiens) (UniProt P13500); experiment: BSK_KF3CT_MCP1: BioMAP Diversity Plus: KF3CT Assay for Monocyte Chemoattractant Protein 1 (MCP1/CCL2) Biomarker Activity (AID 2283073); details: primary human keratinocytes with fibroblasts; actives raise or lower the signal
Outline: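 ELISA readout of MCP-1 after 24 h chemical dosing of a human skin primary co-culture of keratinocytes and foreskin fibroblasts. Activity was fitted in both directions against DMSO.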

[20] = read-out: Matrix Metallopeptidase 9 (MMP9), MMP9 (gene 4318); experiment: BSK_KF3CT_MMP9: BioMAP Diversity Plus: KF3CT Assay for Matrix Metallopeptidase 9 (MMP9) Biomarker Activity (AID 2283074); details: primary human keratinocytes with fibroblasts; actives raise or lower the signal;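 on AC50: MMP9 protein level quantified by ELISA in the co-culture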
Outline: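 Keratinocyte plus foreskin fibroblast human primary skin co-culture was dosed with chemical and MMP-9 was quantified by ELISA 24 h later. Bidirectional curve fitting used DMSO as negative control and activity baseline.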

Measured: AC50

Cc1ccccc1OP(=O)(Oc1ccccc1)Oc1ccccc1
active: [2] 2.84 µM | [5] 20 µM | [6] 10.5 µM | [7] 29.2 µM | [8] 14.5 µM | [9] 20 µM | [10] 27.4 µM | [11] 5.06 µM | [16] 20 µM | [17] 14.4 µM | [18] 0.016 µM | [20] 8.99 µM
inactive: [1] | [3] | [4] | [12] | [13] | [14] | [15] | [19]

N#CCCC(Br)(C#N)CBr (configuration not stated)
inactive: [3]
active: [1] 11.9 µM | [2] 17 µM | [4] 12.7 µM | [5] 0.4 µM | [6] 5.08 µM | [7] 7.68 µM | [8] 4.28 µM | [9] 6.19 µM | [10] 11.8 µM | [11] 3.74 µM | [12] 9.61 µM | [13] 26.8 µM | [15] 20 µM | [16] 14.4 µM | [17] 20 µM | [18] 11.3 µM | [19] 20 µM | [20] 20 µM

Clc1cccc(Cl)c1Cl
inactive: [1] | [2] | [3] | [4] | [5] | [6] | [7] | [8] | [9] | [10] | [11] | [12] | [13] | [14] | [15] | [16] | [17] | [18] | [19]

CCC(C)(C#N)N=NC(C)(C#N)CC (configuration not stated)
active: [12] 0.016 µM
inactive: [1] | [2] | [3] | [4] | [5] | [6] | [7] | [8] | [9] | [10] | [11] | [13] | [15] | [16] | [17] | [18] | [19] | [20]

C[C@]12CC[C@@H](O)C[C@@H]1CC[C@@H]1[C@@H]2CC[C@]2(C)C(=O)CC[C@@H]12
inactive: [1] | [2] | [3] | [4] | [5] | [6] | [7] | [8] | [9] | [10] | [11] | [12] | [13] | [14] | [15] | [16] | [17] | [18] | [19] | [20]

NC(=O)CCl
inactive: [1] | [3] | [4] | [5] | [6] | [7] | [8] | [9] | [10] | [11] | [12] | [13] | [14] | [15] | [16] | [17] | [18] | [19] | [20]
active: [2] 9.58 µM

N#Cc1cccnc1
inactive: [1] | [2] | [3] | [4] | [5] | [6] | [7] | [8] | [9] | [10] | [11] | [12] | [13] | [14] | [15] | [16] | [17] | [18] | [19] | [20]
